Experimental findings from ChEMBL document CHEMBL4513149, “CO-ADD screening of MMV (CH) - MMV compounds” (2021) are described below.

Measured potencies and affinities stand elsewhere.

One assay relates to Staphylococcus aureus. The note with it: Concentration 20 uM; ASSAY_TEST Inhibition of Bacterial Growth; detection method Absorption (OD600); MEDIA CAMHB; plate type 384well; NBS; CORNING #3640; time 18 hr.
Another assay relates to Escherichia coli. The note with it: Concentration 20 uM; ASSAY_TEST Inhibition of Bacterial Growth; detection method Absorption (OD600); MEDIA CAMHB; plate type 384well; NBS; CORNING #3640; time 18 hr.

`Cc1cc2ccccc2n1CC(=O)N1CC(C(=O)N2CCCCC2)Oc2ccccc21` (stereo not given): the figures for the Inhibition in the assay on Staphylococcus aureus and in the assay with Escherichia coli were 16.51% and 10.52%, respectively.

For `Cl.c1ccc(C[C@@H]2CN(c3nccc(Oc4ccc(-n5ccnc5)cc4)n3)CCN2)cc1`, the Inhibition in the assay on Staphylococcus aureus stood at 21.29%; in the assay with Escherichia coli it was 8.76%.

Consider `c1ccc(Oc2ccc(-c3cc(C4CCOCC4)[nH]n3)cc2)cc1`, for which the values for the Inhibition in the assay on Staphylococcus aureus and with Escherichia coli were 24.63% and 11.25%, respectively.

With `CC1CCCCN1C(=O)NCCc1coc(-c2ccc(F)cc2)n1` (stereo not given), the values for the Inhibition in the assay on Staphylococcus aureus and with Escherichia coli were 23.75% and 7.62%, respectively.

Consider `CCCn1c(CNc2ccccc2O)nc2ccccc21`, for which the Inhibition in the assay with Staphylococcus aureus was 17.07%; in the assay on Escherichia coli, 4.85%.

In the case of `CN1CCC(c2cc(-c3ccncc3)c(-c3ccc(F)cc3)[nH]2)CC1`, the figures for the Inhibition in the assay on Staphylococcus aureus and with Escherichia coli were -0.65% and -2.15%, respectively.

In the case of `COC(=O)c1c(NC(=O)c2cc3ccccc3oc2=O)sc2c1CCN(Cc1ccccc1)C2`, the Inhibition is reported as 19.04% in the assay on Staphylococcus aureus and 12.69% with Escherichia coli.

For `Nc1ccc(C(=O)Nc2ccc(-c3nc4ccccc4o3)cc2)cc1`, the Inhibition was determined as 11.63% with Staphylococcus aureus and 11.29% with Escherichia coli.

Consider `COc1ccc(-c2cnc3ccc(NCc4ccc(S(N)(=O)=O)cc4)nn23)cn1`, for which the Inhibition was 19.01% with Staphylococcus aureus and 10.16% with Escherichia coli.

On to `COC(=O)C1=C(C)NC(C)=C(C(=O)OC(C)C)C1c1cccc2nonc12` (stereo not given) [ISRADIPINE], for which the values for the Inhibition in the assay with Staphylococcus aureus and in the assay with Escherichia coli were 3.78% and -1.04%, respectively.

Regarding `COc1cc(C2=NCCN2)ccc1-n1cc(-c2cccc(C3=NCCN3)c2)nn1.O=CO.O=CO`, the Inhibition in the assay on Staphylococcus aureus was found to be 1.49%; in the assay with Escherichia coli it was 8.11%.

For the molecule `CC1=NN(c2nc3ccccc3s2)C(=O)C1Cc1cccc2ccccc12` (stereo not given), the values for the Inhibition in the assay with Staphylococcus aureus and in the assay on Escherichia coli were 69.16% and 0.69%, respectively.

As for `CC1(C)Cc2c(c(N3CCOCC3)nc3snc(Br)c23)CO1`, the Inhibition is recorded as 19.87% in the assay on Staphylococcus aureus and 4.52% in the assay with Escherichia coli.

As to `COc1ccc(-c2onc(C(F)(F)F)c2-c2ccc(Cl)cc2)c(O)c1`, the Inhibition is given as 22.97% in the assay on Staphylococcus aureus and 5.79% in the assay with Escherichia coli.

Consider `CN1CCN(S(=O)(=O)c2ccc(-c3ccc4c(Nc5ncc(Cl)cn5)ccnc4c3)cc2)CC1`, for which the results for the Inhibition in the assay on Staphylococcus aureus and in the assay with Escherichia coli were 23.03% and 2.97%, respectively.

As to `COc1cc(C(F)(F)F)nc2ccc(C)c(N)c12`, the Inhibition in the assay on Staphylococcus aureus is given as 15.64%; in the assay on Escherichia coli it was 5.11%.

Turning to `CCc1nc2ccccc2n1CC(O)COc1cc(C)ccc1Cl` (stereo not given), the Inhibition with Staphylococcus aureus came out at 11.53%; with Escherichia coli, 4.16%.

For `Cc1ccc2nc(Cl)c(CNCc3cccs3)cc2c1`, the results for the Inhibition in the assay with Staphylococcus aureus and in the assay with Escherichia coli were 2.71% and -1.94%, respectively.

With `Nc1ncnc2c1c(Cc1cccc3ccccc13)nn2CC1CCNCC1`, the Inhibition in the assay with Staphylococcus aureus is reported as -11.63%; with Escherichia coli, -7.67%.

On to `N#Cc1ccc(-c2ccc(OCC(N)=O)cc2)cc1`, for which the Inhibition is given as 6.41% with Staphylococcus aureus and -3.93% in the assay with Escherichia coli.

As to `COC(=O)c1ccc(F)cc1NS(=O)(=O)c1cccc(-c2cnn(Cc3ccccc3)c2)c1`, the Inhibition in the assay on Staphylococcus aureus stood at 11.02%; in the assay on Escherichia coli, 13.23%.

For the molecule `CCCCN(CCCC)c1c(C#N)cc(S(=O)(=O)Nc2ccccc2)cc1C#N`, the Inhibition with Staphylococcus aureus is recorded as 3.78%; in the assay on Escherichia coli, -2.29%.

Regarding `NCC(=O)N1CCn2c(nc(-c3ccccc3)c2Nc2ccc3c(c2)OCO3)C1`, the Inhibition with Staphylococcus aureus is 11.35%; with Escherichia coli it was -1.15%.

Consider `Cc1cc(C(=O)Nc2cnn(Cc3ccc(Cl)cc3Cl)c2)no1`, for which the Inhibition is listed as 4.82% with Staphylococcus aureus and 8.52% in the assay with Escherichia coli.

For the molecule `COc1cc(CN2CCC3(C=Cc4ccccc43)CC2)cc2c1OCO2`, the Inhibition in the assay on Staphylococcus aureus was -1.3%; in the assay on Escherichia coli, -2.88%.

For the molecule `Cc1nn2c(O)c3c(nc2c1-c1ccc(F)cc1)CCCC3`, the Inhibition with Staphylococcus aureus was determined as 17.1%; in the assay with Escherichia coli it was 16.25%.

For `O=C(C1CCN(c2nnnn2-c2ccccc2)CC1)N1CCc2ccccc2C1`, the values for the Inhibition with Staphylococcus aureus and in the assay on Escherichia coli were 18.44% and 5.61%, respectively.

Consider `Cc1nc(-c2ccccn2)nc(NCCc2ccc(S(C)(=O)=O)cc2)c1Cl`, for which the Inhibition in the assay on Staphylococcus aureus is 4.78%; in the assay on Escherichia coli, -2.55%.

Turning to `CN1CCN(c2nccc3nc(-c4ccc(F)c(F)c4)[nH]c23)CC1`, the figures for the Inhibition with Staphylococcus aureus and with Escherichia coli were 17.33% and 8.63%, respectively.

As to `CC(C)(C)c1cnc(NC(=O)c2ccccc2O)s1`, the results for the Inhibition with Staphylococcus aureus and in the assay on Escherichia coli were 23.8% and 4.86%, respectively.

For `CS(=O)(=O)N1CCC(CCn2nc(Cc3cccc4ccccc34)c3c(N)ncnc32)CC1`, the Inhibition with Staphylococcus aureus is given as 11.8%; with Escherichia coli it was -2.01%.

Regarding `CNC(=O)c1cc(S(=O)(=O)N2CCN(c3ccccn3)CC2)cs1`, the results for the Inhibition in the assay with Staphylococcus aureus and in the assay on Escherichia coli were 7.99% and -1.66%, respectively.

For `COc1cc(Br)cc2cc(C(=O)Nc3cccc(C(F)(F)F)c3)c(=O)oc12`, the Inhibition in the assay on Staphylococcus aureus is reported as 7.48%; in the assay on Escherichia coli it was 1.89%.

With `COc1ccc(CCN2CCC(NCc3cccc(N(C)C)c3)CC2)cc1`, the Inhibition in the assay on Staphylococcus aureus is on record as 16.93%; in the assay on Escherichia coli, 1.75%.

Regarding `COc1ccc(C2=NN(C3CCCCCC3)C(=O)[C@@H]3CC=CC[C@H]23)cc1OCCCCOc1ccc(-c2nnn[nH]2)cc1`, the figures for the Inhibition with Staphylococcus aureus and with Escherichia coli were 53.58% and 1.88%, respectively.
